Source: ChEMBL document CHEMBL3433997, “St. Jude Leishmania screening dataset” (2016)

Biological target: Solute carrier family 2, facilitated glucose transporter member 1 (Homo sapiens) (UniProt P11166)
Experiment: ST_JUDE_LEISH: Cytotoxicity at 2uM final concentration against transgenic Leishmania Mexicana promastigotes LmGLUT1 that are glucose transport deficient and complemented with the human glucose transporter GLUT1. Activity is measured by DNA content using SYBR green in vitro
Format: functional

Chain of Solute carrier family 2, facilitated glucose transporter member 1 (Homo sapiens) (P11166 whole entry): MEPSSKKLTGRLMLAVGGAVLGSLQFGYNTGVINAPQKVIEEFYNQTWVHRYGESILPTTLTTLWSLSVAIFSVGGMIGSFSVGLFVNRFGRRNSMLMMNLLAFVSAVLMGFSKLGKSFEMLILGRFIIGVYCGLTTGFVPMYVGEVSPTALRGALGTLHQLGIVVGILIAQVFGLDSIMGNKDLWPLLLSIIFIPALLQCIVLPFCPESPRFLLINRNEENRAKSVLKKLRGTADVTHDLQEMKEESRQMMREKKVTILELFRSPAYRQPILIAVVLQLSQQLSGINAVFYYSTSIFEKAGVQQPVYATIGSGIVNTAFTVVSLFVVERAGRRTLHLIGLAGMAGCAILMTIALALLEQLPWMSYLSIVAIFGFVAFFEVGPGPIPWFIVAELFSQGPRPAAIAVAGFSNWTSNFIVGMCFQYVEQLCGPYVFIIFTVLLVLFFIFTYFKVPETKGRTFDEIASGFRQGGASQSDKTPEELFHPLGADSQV

SMILES	inhibition
CC(Cc1ccc(NC(=O)c2ccc(CC(C)NCc3ccc(Cl)c(Cl)c3)cc2)cc1)NCCc1cccc(Cl)c1 (stereo not given)	1.59%
CCn1c(Sc2ccc([N+](=O)[O-])c(C#N)c2)nnc1-c1ccc(Cl)cc1	9.05%
Cc1ccc(CN2CCCN(Cc3ccc(C(=O)Nc4ccc(Cl)cc4)cc3)CC2)s1	2.49%
CCN(CC)CCN1C(=O)c2oc3ccc(Cl)cc3c(=O)c2C1c1ccc(SC)cc1 (stereo not given)	-3.16%
COc1ccc(-c2cnc(N)c(-c3nc4cc(Br)ccc4[nH]3)c2)cc1	9.38%
COc1ccc(Cc2nc(/N=C(\N)Nc3ccccc3)ccc2OC)cc1	0.38%
NC1CCCN(Cc2ccc(-c3ccc(-c4nc5ccccc5[nH]4)s3)cc2)C1 (stereo not given)	8.95%
O=C(Nc1ccccc1)NC1CCN(CCC2(c3ccc(Cl)c(Cl)c3)COCN(C(=O)c3ccccc3)C2)C1 (stereo not given)	4.31%
CN1CCN(Cc2ccc(-c3ccc4c(Nc5ccc(F)cc5Cl)ccnc4c3)o2)CC1	0.53%
O=C(CCCCCNC(=O)c1ccc(O)c(-c2ccc(Cl)c(Cl)c2)c1)NCCN1CCOCC1	4.35%
Cc1cc(C(=O)CN2C(=O)NC3(CCCc4ccccc43)C2=O)c(C)n1Cc1ccc(F)cc1 (stereo not given)	2.81%
O=C(NCc1ccc(Cl)cc1)c1ccc(CN2CCCN(CC3CCCCC3)CC2)cc1	4.46%
O=C(Nc1ccc(-c2nc3ccccc3[nH]2)cc1)c1ccc(N2CCCC2)c([N+](=O)[O-])c1	0.71%
Cc1cc(F)ccc1-c1nc(N(C)CCN(C)C(=O)N(C)c2ccccc2)nc2c1ccc(=O)n2-c1c(F)cccc1F	2.99%
CN(CCN1CCC(c2c[nH]c3ccccc23)CC1)c1ccc(-c2nc3cc(Cl)c(Cl)cc3[nH]2)cc1	2.04%
